Test results taken from ChEMBL document CHEMBL1157539, “Thousands of chemical starting points for antimalarial lead identification” (Nature, 2010).

What was measured:
Format in all cases: functional
Plasmodium falciparum [1] = assay: GSK_TCMDC: Inhibition of Plasmodium falciparum 3D7 in whole red blood cells, using parasite LDH activity as an index of growth. Test compounds present at 2uM
Plasmodium falciparum [2] = assay: GSK_TCMDC: Inhibition of Plasmodium falciparum Dd2 in whole red blood cells, using parasite LDH activity as an index of growth. Test compounds present at 2uM
HepG2 = assay: GSK_TCMDC: Percent inhibition of human HepG2 cell line. Test compounds present at 10uM.

| SMILES | Inhibition (Plasmodium falciparum [1]) [%] | Inhibition (Plasmodium falciparum [2]) [%] | Inhibition (HepG2) [%] |
| --- | --- | --- | --- |
| NCC1CCCN1Cc1cccc(-c2ccc(-c3nc4cc(C(F)(F)F)ccc4[nH]3)s2)c1.O=C(O)C(F)(F)F (stereo not drawn) | 100 | 96 | 17 |
| CN1CCC(NCc2cccc(-c3ccc(S(=O)(=O)NCCN4CCCC4)c(F)c3)c2)CC1.O=C(O)C(F)(F)F | 91 | 0 | 14 |
| CCCc1cc(C(=O)N[C@@H](Cc2ccccc2)[C@H](O)CNC2CCOCC2)c(F)c(N2CCCCS2(=O)=O)c1 | 97 | 97 | 0 |
| CCCCCCCc1ccc(-c2c(C)[nH]c(C)c(Cl)c2=O)cn1 | 99 | 96 | 0 |
| Clc1ccc(Cc2nc3ccccc3[nH]2)cc1Cl | 98 | 2 | 5 |
| O=C(Nc1ccc2[nH]c(-c3ccccc3)nc2c1)c1cc(-c2ccc3c(c2)OCCO3)n[nH]1.O=C(O)C(F)(F)F | 100 | 75 | 58 |
| CC(C)c1cc(C(=O)N[C@@H](Cc2ccccc2)[C@H](O)CNC2CCCCC2)cc(N2CCCC2=O)c1 | 100 | 98 | 0 |
| CC(=O)c1c(CC(=O)O)c2ccccc2n1O | 98 | 0 | 16 |
| Fc1ccc2c(NN=Cc3ccccc3F)ccnc2c1 | 100 | 99 | 10 |
| CCOc1ccc(C2CCN(CCCCNC(=O)c3ccc(NC(=O)c4ccc(Cl)cc4)cc3)CC2)c(CC)c1 | 100 | 64 | 44 |
| COc1ccccc1CCNc1nccc(N[C@@H](Cc2ccccc2)C(=O)NCc2cccs2)n1.O=C(O)C(F)(F)F | 90 | 79 | 34 |
| COc1ccc(/C=C/C(=O)Nc2ccc(-c3ccncc3)cc2)cc1CCCN(C)C.O=C(O)/C=C\C(=O)O | 100 | 86 | 3 |
| Cc1noc(C)c1-c1ccc2c(Nc3ccccc3C(C)(C)C)c(C(=O)NCc3ccc(OC(C)C)cc3)cnc2c1.Cl | 100 | 98 | 0 |
| CC[C@H](C)CNC(=O)c1ccnc(-c2ccc(CN3CCC(N4CCCC4)CC3)cc2)c1.O=C(O)C(F)(F)F | 99 | 84 | 13 |
| CC(C)(CNC(=O)[C@@H]1CCCCN1)c1nc(-c2ccc(Cl)c(O)c2)c(-c2ccncc2)[nH]1.Cl | 97 | 96 | 0 |
| Cn1c(Sc2ncnc3sccc23)nc2ccccc21 | 100 | 100 | 0 |
| CCCc1nc2c(N3CCCN(C(=O)NC4CCCCC4)CC3)cccc2n1Cc1ccccn1 | 89 | 10 | 10 |
| OCc1ccc2nc3c(cc2c1)-c1cccc2cccc-3c12 | 96 | 0 | 16 |
| COc1ccc2ncc(F)c(CCN3CC(O)C(CNCc4ccc5c(c4)OCCO5)C3)c2n1.Cl (stereo not drawn) | 94 | 35 | 18 |
| O=C(O)C(F)(F)F.c1cc(-c2ccc(CNC3CCOCC3)cc2)cc(-c2nc3ccccc3[nH]2)c1 | 100 | 100 | 30 |
| N#CC(CC(=O)c1ccc(Cl)cc1)c1cccc(F)c1 (stereo not drawn) | 97 | 4 | 5 |
